Measured values from PubChem BioAssay AID504652 (National Center for Advancing Translational Sciences (NCATS), 2011).
In all, about 360,000 compounds went through this assay and about 11,000 (3.1%) were called active. Rule as the data show it: active = activity change below about -30%; inactive = the rest. The sample as a whole holds a higher share of actives than the screen did.

What follows are molecules tested against D(1A) dopamine receptor (Homo sapiens) (UniProt P21728) (assay: Antagonist of Human D 1 Dopamine Receptor: qHTS). Details: HEK293 TREx D1 cells, calcium flux, dopamine EC80; at 10 µM; stronger effect = lower value.
Chain of D(1A) dopamine receptor (Homo sapiens) (P21728 whole entry, looked up): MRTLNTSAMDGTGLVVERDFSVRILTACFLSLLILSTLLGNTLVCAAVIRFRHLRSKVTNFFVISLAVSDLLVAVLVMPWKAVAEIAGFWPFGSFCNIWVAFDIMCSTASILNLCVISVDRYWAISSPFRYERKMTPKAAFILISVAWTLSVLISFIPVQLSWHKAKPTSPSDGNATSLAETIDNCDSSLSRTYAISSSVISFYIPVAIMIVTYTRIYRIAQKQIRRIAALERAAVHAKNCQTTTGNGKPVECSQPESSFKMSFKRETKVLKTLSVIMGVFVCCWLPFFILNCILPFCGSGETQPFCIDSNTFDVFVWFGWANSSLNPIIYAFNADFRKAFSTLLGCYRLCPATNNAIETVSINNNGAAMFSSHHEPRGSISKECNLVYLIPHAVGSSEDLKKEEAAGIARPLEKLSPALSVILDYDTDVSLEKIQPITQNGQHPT
Procedure, shortened: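 Tetracycline-induced HEK293 Trex D1 cells, force-coupled to calcium, dye-loaded; compounds added and read 180 s, then EC80 dopamine added and calcium flux tracked kinetically another 180 s.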
% is scaled to controls: 0 for no effect and ±100 for the full control effect.

Activity change, negative = inhibition, active:
Cn1cccc1/C=C1\SC(=S)N(NC(=O)c2ccc(Cl)cc2)C1=O -34%
CCOc1ccccc1C1CC(c2ccccc2)Nc2nc(N)nn21 (stereo not given) -30.1%
COc1ccc(Cl)cc1C(=O)NCc1cn(C)nc1C -31.1%
CC(=O)N[C@@H](C)C(=O)N1CCC(n2nccc2NC(=O)CCCc2ccccc2)CC1 -35.7%
O=C(/C=C/c1ccc([N+](=O)[O-])cc1)NCCSCc1ccco1 -97.8%
Cc1ccc(NC(=O)CN2CCc3ccccc3C2)cc1C -59.1%
O=S(=O)(NC1CCCCC1)c1ccc(F)c2ccccc12 -32.8%
Cc1oc2cc([N+](=O)[O-])c(O)c([N+](=O)[O-])c2c1C(=O)c1ccc(Br)cc1 -36.4%
CCN(CCn1cccn1)Cc1nc(-c2ccc(C(=O)OC)cc2)no1 -44.5%
Nc1c(C(=O)c2cccs2)sc2nsc(SCCN3CCCCC3)c12 -42.4%

Activity change, negative = inhibition, inactive:
Cc1ccc(C(=O)Nc2sc(Cc3ccc4c(c3)OCO4)c(C)c2C(N)=O)cc1 17.9%
O=C(Nc1ccc(S(=O)(=O)NCC2CCCO2)cc1)c1ccc(F)cc1 (stereo not given) -29.6%
CC(C)(C)OC(=O)N1CCC(c2c(C(=O)NCCc3ccsc3)cnn2-c2ccc(F)cc2F)CC1 -6.33%
Cc1ccc(N=C2NC(=O)/C(=C/C=C/c3ccco3)S2)cc1C -15.5%
Cc1ccc(Nc2ccc3cc(S(=O)(=O)N4CCCCC4)ccc3n2)cc1F -15.5%
COc1ccc(/C=C/C(=O)Nc2c(C)nn(C)c2C)cc1COc1ccc(Br)cc1 9.14%
CCOC(=O)CNC(=O)c1cc2c(=O)n3cccc(C)c3nc2s1 0.697%
CCOC(=O)c1ccc(N2C(=O)c3[nH]nc(-c4ccccc4)c3C2c2ccc(C(C)C)cc2)cc1 (stereo not given) 49.1%
CCc1cc2c(cc3c(=O)n(CC(=O)NCCc4ccc(OC)c(OC)c4)ncn32)s1 -0.482%
Cc1ccc(NC(=O)c2ccn(C(=O)Nc3ccccc3)n2)c(C)c1 4.19%
Cc1ccc(C)n1-c1nnc(N2CCC(C(=O)NCc3ccc(F)cc3)CC2)s1 0.798%
CN1CCC(OC(=O)COc2ccc(Cl)cc2Cl)CC1 -9.08%
COc1ccc(C(=O)Nc2ccc(-n3nncc3-c3ccccc3)cc2)cc1OC -8.31%
CS(=O)(=O)c1ccc(-c2nnc(NC(=O)c3ccc4c(c3)OCCO4)o2)cc1 -10.1%
O=C(NC1CCCCC1)c1ccc(Cn2c(SCc3ccccc3)nc3cccnc32)cc1 -1.21%
Cc1cccc(OCC(=O)Nc2ccccc2F)c1 -0.963%
Cc1ccc(CNC(=O)CCNS(=O)(=O)c2ccc3c(c2)oc(=O)n3C)cc1 -2.95%
CCOC(=O)c1ccc(NC(=O)C2CC(=O)NC(=Nc3ccc(C)c(C)c3)S2)cc1 (stereo not given) -1.43%
Cc1ccc2sc(NNC(=O)c3ccc4c(c3)OCCO4)nc2c1C 23.4%
Cc1cccc(OCC(=O)NC2CC(C)(C)NC(C)(C)C2)c1 0.221%
COc1ccc(CCNC(=O)c2ccccc2-c2ccccc2C(=O)O)cc1OC 0.57%
Cc1ccc(CCNC(=O)c2ccc(CNS(=O)(=O)c3ccc(C)cc3)cc2)cc1 -6.27%
COc1ccc(C2Nc3ccccc3C(=O)N2Cc2ccccc2)cc1Cn1nnc2ccccc21 (stereo not given) 12.5%
CCCN1CCc2nc(N3CCN(C)CC3)ncc2C1 -15.6%
COc1cc(CNCCSc2nnnn2C)ccc1OCc1ccc(Cl)cc1Cl 0.753%
COc1ccc(S(=O)(=O)N2CCC(C(=O)OCC(=O)c3ccccc3)CC2)cc1[N+](=O)[O-] -3.94%
COc1ccccc1CNC(=O)CS(=O)(=O)c1cccc2nsnc12 13.8%
S=C(NCCc1ccccc1)NCc1ccccc1Cl -29.8%
CC(C)C12CN3CC(C(C)C)(CN(C1)C3c1ccc(OCc3ccccc3)cc1)C2=O (stereo not given) -2.54%
O=C(Nc1c(-c2ccc(F)cc2)nc2ccccn12)c1cccc(F)c1 -0.545%
Cn1nnnc1SCCCNCc1ccc(Cl)cc1 -11.8%
Cc1ccc(Nc2nnc(-c3ccc(C)c(S(=O)(=O)N4CCCCC4)c3)c3ccccc23)cc1 -4.3%
CCCCN(C)S(=O)(=O)c1ccc(C(=O)Nc2sc3c(c2C(N)=O)CC(C)(C)NC3(C)C)cc1 18.5%
CCOc1ccc(NC(=O)CCc2c(C)nn(-c3ccc(N4CCCC4)nn3)c2C)cc1 4.71%
CCOC(=O)c1ccc(NNC(C)=O)c([N+](=O)[O-])c1 -8.63%
CC(C)C(=O)Nc1nc2c(s1)CC(C(C)(C)C)CC2 (stereo not given) 7.11%
CCOc1cc(C(=S)N2CCOCC2)ccc1O -0.874%
O=C1CSC(=S)N1/N=C/c1ccc(O)c([N+](=O)[O-])c1 -20.2%
O=C(Nc1cccc(Cl)c1)c1csnn1 0.926%
O=C(NCCN1CCN(Cc2ccccc2)CC1)c1cc2c(=O)[nH]c3ccccc3c2s1 -7.42%
CCC(=O)N1c2ccccc2CC1C(=O)N1CCN(c2cccc(OC)c2)CC1 (stereo not given) -5.92%
CC1=C(C(=O)N2CCN(c3cccc(C(F)(F)F)c3)CC2)C2(CCCCC2)OC1=O -3.32%
CCOc1ccc(-c2n[nH]c3c2C(c2ccccc2OC)N(c2ccc(Br)cc2)C3=O)cc1 (stereo not given) 9.65%
O=C(C1CC1)N1CCc2cc(Br)cc(S(=O)(=O)N3CCN(c4ccccc4F)CC3)c21 -2.36%
Cc1ccc(-n2c(=O)c3cccnc3n2CC(=O)NCc2ccc(F)cc2)cc1C 4.39%
